Records with an inconclusive call do not appear. The source made the active and inactive calls. How the source made its calls, unless noted: active means hit-call score of the fitted dose curve at least 0.9, where 1 is the maximum; inactive means score below 0.9.
Columns and labels:
[1] = CCTE_Harrill_HTTr_Viability_MCF7: CCTE's 6-hour Cell Viability Assessment for the High-Throughput Transcriptomics (HTTr) Platform, in MCF-7 cells cultured in DMEM + 10% fetal bovine serum, Harrill Lab (AID 2284010)
Procedure, shortened: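 PI exclusion, high-content imaging; 8-pt dilution series, 6 h exposure; bidirectional fit vs DMSO (neg. ctrl/baseline); gain of signal = loss of membrane integrity.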

[2] = CCTE_Harrill_HTTr_Apoptosis_MCF7: CCTE's 6-hour Apoptosis Assessment for the High-Throughput Transcriptomics (HTTr) Platform, in MCF-7 cells cultured in DMEM + 10% fetal bovine serum, Harrill Lab (AID 2284011)
Procedure, shortened: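 Cells are dosed with test chemicals at eight concentrations and imaged 6 hours later for caspase-3/7 activity using a green fluorogenic detection reagent. Activity is fitted in both directions against DMSO controls.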

[3] = CCTE_Harrill_HTTr_CellCount_MCF7: CCTE's Cell Proliferation Assessment for the High-Throughput Transcriptomics (HTTr) Platform, Harrill Lab (AID 2284012; active means hit-call score of the fitted dose curve at least 0.9, where 1 is the maximum;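 further: count of Hoechst-stained nuclei per well by high-content imaging in MCF-7 cells; cells exposed to compound for six hours; intended direction is loss of nuclei count meaning fewer cells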)
Procedure, shortened: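 Readout: Hoechst nuclear count by high-content imaging. MCF-7, 8-point dilution series, 6 h exposure. Bidirectional fit vs DMSO baseline.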

[4] = CCTE_Shafer_MEA_acute_burst_number: CCTE's Neural Acute Assay for Single-Electrode Bursts, Shafer Lab (AID 2284013)
Procedure, shortened: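 Primary rat cortical neurons on 16-electrode MEA wells, DIV 13 or 15, exposed to compound (0.03-40 uM; ≥3 wells); 40-min recordings at 37 C before and after treatment. Burst count expressed as percent change from baseline, DMSO as negative control.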

[5] = CCTE_Shafer_MEA_acute_burst_duration_mean: CCTE's Neural Acute Assay for Mean Burst Duration, Shafer Lab (AID 2284014);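 further: hits are decreases in mean burst duration relative to DMSO controls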
Procedure, shortened: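 Mean burst duration was compared between a 40 min baseline and a 40 min recording in the presence of compound (0.03-40 uM, 37 C), giving percent change per well. Cultures were rat cortical neurons at DIV 13 or 15; wells needed ≥10 active electrodes.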

[6] = CCTE_Shafer_MEA_acute_burst_percentage_mean: CCTE's Neural Acute Assay for Percentage of Spikes in a Burst, Shafer Lab (AID 2284017);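 on AC50: curve fitted for loss of signal so potency reflects decreased burst percentage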
Procedure, shortened: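 Rat cortical cultures, DIV 13/15, 37 C. Spikes detected at 8x rms noise (300-5000 Hz band-pass). Burst spikes/total spikes averaged across electrodes per well; % change post- vs pre-treatment (40 min each), loss-of-signal fit vs DMSO.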

[7] = CCTE_Shafer_MEA_acute_burst_percentage_std: CCTE's Neural Acute Assay for Standard Deviation of Burst Percentage, Shafer Lab (AID 2284018);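 further: fitted in the negative direction so actives lower burst percentage SD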
Procedure, shortened: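 Value is percent change from baseline in the across-electrode SD of spikes-in-bursts percentage, wells with >/= 10 active electrodes. Acute 40-min exposure to 0.03-40 uM on DIV 13 or 15 rat cortical cultures, recorded at 37 C after 40-min baseline.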

[8] = CCTE_Shafer_MEA_acute_per_network_burst_spike_number_mean: CCTE's Neural Acute Assay for Average Number of Spikes in a Network Burst, Shafer Lab (AID 2284019);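 on AC50: curve fitted for loss of signal so actives reduce spikes per network burst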
Procedure, shortened: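 Percent change from baseline in mean spikes per network burst, spikes detected at 8x rms noise. Each compound at 0.03-40 uM in at least three wells of rat cortical cultures, recorded 40 min before and 40 min during exposure.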

[9] = CCTE_Shafer_MEA_acute_per_network_burst_spike_number_std: CCTE's Neural Acute Assay for Standard Deviation of Number of Spikes in a Network Burst, Shafer Lab (AID 2284020);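 further: fitted for decrease in spike-number SD versus DMSO so actives lower it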
Procedure, shortened: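 Endpoint: percent change from 40 min baseline in standard deviation of spikes per network burst, after 40 min compound exposure (0.03-40 uM, 37 C). Cortical rat neurons on MEA at DIV 13 or 15; spikes detected at 8x rms noise, 300-5000 Hz band-pass.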

[10] = CCTE_Shafer_MEA_acute_interburst_interval_mean: CCTE's Neural Acute Assay for Mean Interburst Interval, Shafer Lab (AID 2284016);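 further: percent change of mean interburst interval versus each well's own pre-dose baseline; curves fitted for decrease in interburst interval relative to DMSO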
Procedure, shortened: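 Rat cortical cultures, DIV 13/15; 20 min equilibration, 40 min baseline, compound 0.03-40 uM, 40 min re-recording, 37 C. Spikes detected at 8x rms noise (300-5000 Hz band-pass). Endpoint: % change in interburst interval, fitted in loss direction vs DMSO.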

Measured: AC50

O=C(O)c1cccc(C(=O)O)n1
inactive: [1] | [2] | [3]

Cc1ccccc1C(OCCN(C)C)c1ccccc1 (stereo unspecified)
inactive: [1] | [2] | [3]

CC1COCc2cc3c(cc21)C(C)(C)C(C)C3(C)C (stereo unspecified)
inactive: [1] | [2] | [3]

CC1=NN(c2ccccc2)C(=O)C1
inactive: [1] | [2]

COc1cc(OC)nc(NC(=O)NS(=O)(=O)Nc2ccccc2C(=O)N(C)C)n1
inactive: [1] | [2]

C[C@]12CC[C@@H]3c4ccc(O)cc4CC[C@H]3[C@@H]1C[C@@H](O)[C@@H]2O
inactive: [1] | [2] | [3]

CC1CCC(CO)CC1 (stereo unspecified)
inactive: [1] | [2] | [3]

CCCCCCCCCC=CCC1CC(=O)OC1=O (stereo unspecified)
inactive: [1] | [2]

Cc1ccc(N=Nc2c(O)ccc3ccccc23)c(C)c1
inactive: [1] | [2]

O=C(O)C(=O)O
inactive: [1] | [2] | [3]

Brc1ccc(Oc2ccc(Br)cc2Br)cc1
inactive: [1] | [2] | [3]

Cn1sccc1=O
inactive: [1] | [2] | [3]

COC1=CC(=O)C[C@@H](C)[C@]12Oc1c(Cl)c(OC)cc(OC)c1C2=O
inactive: [1] | [2] | [3]

CCCCCCCCCCCC[N+](C)(C)Cc1ccccc1
active: [1] 68.8 µM | [2] 70.8 µM | [3] 70.3 µM

CC(C)(C)c1ccc(CCC=O)cc1
inactive: [1] | [2] | [3]

O=C(c1ccccc1)c1ccccc1
inactive: [1] | [2] | [3]

NC(=NCCCCCCN=C(N)/N=C(\N)Nc1ccc(Cl)cc1)/N=C(\N)Nc1ccc(Cl)cc1
inactive: [2]
active: [1] 70 µM

O=S(=O)(O)c1ccccc1
inactive: [1] | [2]

CC(C)[C@@H]1CC[C@@H](C)C[C@H]1O
inactive: [1] | [2]

CN(Cc1cnc2nc(N)nc(N)c2n1)c1ccc(C(=O)N[C@@H](CCC(=O)O)C(=O)O)cc1
inactive: [1] | [2]

Cc1cc(Cc2cc(C)cc(C(C)(C)C)c2O)c(O)c(C(C)(C)C)c1
inactive: [1] | [2] | [3]

O=C(NCc1ncc(C(F)(F)F)cc1Cl)c1c(Cl)cccc1Cl
inactive: [1] | [2]

Cc1[nH]nc2c1N=C(c1ccccc1Cl)c1cc([N+](=O)[O-])ccc1N2
inactive: [1] | [2] | [3]

C=CC(C)(CCC=C(C)C)OC(C)=O (stereo unspecified)
inactive: [1] | [2] | [3]

CCCCCCCCCCCCCCCCCC[N+](C)(C)Cc1ccccc1
inactive: [1] | [2] | [3]

CC(C)c1c(C(=O)Nc2ccccc2)c(-c2ccccc2)c(-c2ccc(F)cc2)n1CC[C@@H](O)C[C@@H](O)CC(=O)O
inactive: [1] | [2] | [3]

CNNCc1ccc(C(=O)NC(C)C)cc1
inactive: [1] | [2] | [3]

C=C(c1ccc(C(=O)O)cc1)c1cc2c(cc1C)C(C)(C)CCC2(C)C
inactive: [1] | [2]

C[C@]12CC[C@@H]3c4ccc(O)cc4CC[C@H]3[C@@H]1CC[C@@H]2OC(=O)CCC1CCCC1
inactive: [1] | [2] | [3]

Nc1ccc(O)c(C(=O)O)c1
inactive: [1] | [2]

NS(=O)(=O)O
inactive: [1] | [2]

c1cc2cccc3c4cccc5cccc(c(c1)c23)c54
inactive: [1] | [2]

CC(C)(O)C(=O)c1ccccc1
inactive: [1] | [2]

CCCCCC(C)OC(=O)COc1ccc(Cl)c2cccnc12 (stereo unspecified)
inactive: [1] | [2] | [3]

CC(=O)Nc1ccc(O)cc1
not listed: [10]
inactive: all other assays above

CCC(=O)O
inactive: [1] | [2] | [3]

CC1=CC(=O)c2ccccc2C1=O
inactive: [1] | [2] | [3]

CCCCCCCCCCCCOS(=O)(=O)O
inactive: [1] | [2] | [3]

CCCCCCCCCCCCOC(=O)c1cc(O)c(O)c(O)c1
inactive: [1] | [2] | [3]

CCCCc1oc2ccccc2c1C(=O)c1cc(I)c(OCCN(CC)CC)c(I)c1
inactive: all assays above

O=C(CCCN1CCC(O)(c2ccc(Cl)cc2)CC1)c1ccc(F)cc1
active: [8] 0.451 µM
inactive: all other assays above

O=C1NS(=O)(=O)c2ccccc21
active: [4] 0.003 µM
inactive: all other assays above

CS(=O)(=O)c1ccc([C@@H](CC2CCCC2)C(=O)Nc2cnccn2)cc1Cl
inactive: [1] | [2] | [3]

O=c1cc(-c2ccccc2)oc2ccc3ccccc3c12
inactive: [1] | [2] | [3]

Cc1cccc2c1ccc1ccccc12
inactive: [1] | [2] | [3]

CCCCCCCCCCCC(=O)O
inactive: [1] | [2] | [3]

Cc1cncc(C)c1
inactive: [1] | [2] | [3]

CC(O)COc1ccccc1 (stereo unspecified)
inactive: [1] | [2] | [3]

OCC(CO)(CBr)CBr
inactive: all assays above

CCCCC=O
inactive: all assays above

CC(C)(C)c1ccc(O)c(O)c1
inactive: [1] | [2] | [3]

CCCCCCCCC(C)=O
inactive: [1] | [2] | [3]

CCCCC(CC)C(=O)O (stereo unspecified)
inactive: [1] | [2] | [3]

CCC(C)c1ccccc1O (stereo unspecified)
active: [4] 2.44 µM | [6] 7.61 µM
inactive: all other assays above

Nc1ccn([C@@H]2O[C@H](CO)[C@@H](O)C2O)c(=O)n1 (stereo partly specified)
inactive: [1] | [2] | [3]

CN(C)CCOC(c1ccccc1)c1ccccc1
active: [4] 3.11 µM | [10] 7.21 µM | [6] 5 µM
not listed: [3]
inactive: all other assays above

O=C(NO)c1ccccc1
inactive: [1] | [2] | [3]

Oc1c(Cl)cc(Cl)cc1Sc1cc(Cl)cc(Cl)c1O
active: [6] 7.11 µM | [9] 5 µM
inactive: all other assays above

CCCCCCCCCCCCCCC
inactive: [1] | [2] | [3]

C=Cc1ccc(O)c(OC)c1
inactive: [1] | [2] | [3]

CC(=O)Nc1ccc(S(N)(=O)=O)cc1
inactive: [1] | [2] | [3]

CC(C)(c1ccc(Oc2ccc(N)cc2)cc1)c1ccc(Oc2ccc(N)cc2)cc1
inactive: [1] | [2] | [3]

CC(C)(C)C1CCCCC1O (stereo unspecified)
inactive: [1] | [2] | [3]

N=C(N)c1ccc(OCCCCCOc2ccc(C(=N)N)cc2)cc1
active: [6] 26.9 µM | [7] 31.8 µM
inactive: all other assays above

CCCCCCCCCCCC
inactive: all assays above

Oc1ccc(Cc2ccccc2O)cc1
active: [4] 0.0236 µM
not listed: [1] | [2] | [3]
inactive: all other assays above

c1cnc2c(c1)ccc1cccnc12
inactive: [1] | [2] | [3]

Reference: PubChem BioAssay (EPA / NIEHS)
